# Reference: the supplement of paper PMC10849652
# Targets with a hit are over-represented here; the source holds about 7,900 in all. About 0.6% of all pairs of compound and target were hits. Values without a mark were called inactive.
# Key:
# Experiment in all cases: log2 fold change, soluble protein after heating vs DMSO (PISA); higher = thermal stabilisation; K562 cells, 10 uM, 30 min; active = over 0.2 and 3.5 SD of the protein, either way, in both replicates (recomputed)
# [1] = compound: CC1=C(C=C(C=C1)NC(=O)C2=CC(=CC=C2)C(C)(C)C#N)NC3=CC4=C(C=C3)N=CN(C4=O)C
# How it was run: (§1)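 Values are thermal stability changes relative to control samples and are taken from duplicates. They are stated as log2 fold changes. Before quantification by TMTpro 16plex LC-MS/MS with equalised channel sums, K562 cells at 2×10^6 cells/mL were treated with 10 μM compound for 30 min, heated in aliquots for 3 min across 48°C-58°C, pooled, extracted in PBS with 0.5% NP-40 at 4°C, and centrifuged at 21,000xg for 90 min to give the soluble supernatant.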
# [2] = compound: CC1=C(C=C(C=C1)NC(=O)C2=CC(=CC=C2)N(C)C)NC(=O)C3=CC=C(C=C3)O
# How it was run: as §1
# [3] = compound: CC1=CC=C(C=C1)SC2=C3C=C(SC3=CN=C2)C(=O)N
# How it was run: as §1
# [4] = compound: CC1=NC(=CC=C1)C2=C(N=C(N2)C(C)(C)C)C3=CC4=NC=CN=C4C=C3
# How it was run: as §1
# [5] = compound: CCCCN(Cc1ccc(C(=O)NO)cc1)C(=O)Nc1ccccc1 [Nexturastat A]
# How it was run: as §1
# [6] = compound: CCCS(=O)(=O)Nc1ccc(F)c(C(=O)c2c[nH]c3ncc(-c4ccc(Cl)cc4)cc23)c1F [vemurafenib]
# How it was run: as §1
# [7] = compound: CCCS(=O)(=O)Nc1ccc(F)c(C(=O)c2c[nH]c3ncc(Cl)cc23)c1F
# How it was run: as §1
# [8] = compound: CCCc1cc(C)[nH]c(=O)c1CNC(=O)c1cc(-c2ccnc(N3CCN(C)CC3)c2)cc2c1cnn2C(C)C
# How it was run: as §1
# [9] = compound: CCN(CC)Cc1ccc2cc(COC(=O)Nc3ccc(C(=O)NO)cc3)ccc2c1 [givinostat]
# How it was run: as §1
# [10] = compound: CCN(CCCOc1ccc2c(Nc3cc(CC(=O)Nc4cccc(F)c4)[nH]n3)ncnc2c1)CCOP(=O)(O)O [barasertib]
# How it was run: as §1
# [11] = compound: CC[C@@H]1C(=O)N(C)c2cnc(Nc3ccc(C(=O)NC4CCN(C)CC4)cc3OC)nc2N1C1CCCC1
# How it was run: as §1
# [12] = compound: CC[C@@H]1C(=O)N(C)c2cnc(Nc3ccc(C(=O)N[C@H]4CC[C@H](N5CCN(CC6CC6)CC5)CC4)cc3OC)nc2N1C(C)C [volasertib]
# How it was run: as §1
# [13] = compound: CC[C@H](C)N1C=C(C2=C(C=C(C=C21)C3=CN=C(C=C3)N4CCNCC4)C(=O)NCC5=C(C=C(NC5=O)C)C)C
# How it was run: as §1
# [14] = compound: CC[C@H](C)[C@@H](C(=O)N[C@@H]([C@@H](C)O)C(=O)N[C@@H](CC(C)C)C(=O)[C@]1(CO1)C)NC(=O)[C@H]([C@@H](C)CC)N(C)C(=O)C [epoxomicin]
# How it was run: as §1
# [15] = compound: CCn1c(C(=O)N(C2CC2)C2CC2)cc2c3c(ncn3C)c(Nc3cc(C)n(C)n3)nc21
# How it was run: as §1
# [16] = compound: CCn1cc(-c2ccnc3[nH]c(-c4cccc(CN(C)C)c4)cc23)c(-c2ccc(NC(=O)N(C)C)cc2)n1
# How it was run: as §1
# [17] = compound: CN(C)CC(=O)Nc1ccc2[nH]c(=O)c3ccccc3c2c1
# How it was run: as §1
# [18] = compound: CN(CCOC1=CC=C(C=C1)C[C@H]2C(=O)NC(=O)S2)C3=CC=CC=N3 (racemic) [rosiglitazone]
# How it was run: as §1
# [19] = compound: CN1C2=C(C3=C1C(=O)N(N=C3)CC4=CC(=CC=C4)N)SC(=C2)S(=O)C
# How it was run: as §1
# [20] = compound: CN1CCC(CNc2ccc3ncc(-c4cccc(OC(F)(F)F)c4)n3n2)CC1
# How it was run: as §1
# UniProt P08240, sequence (P08240 whole entry, looked up): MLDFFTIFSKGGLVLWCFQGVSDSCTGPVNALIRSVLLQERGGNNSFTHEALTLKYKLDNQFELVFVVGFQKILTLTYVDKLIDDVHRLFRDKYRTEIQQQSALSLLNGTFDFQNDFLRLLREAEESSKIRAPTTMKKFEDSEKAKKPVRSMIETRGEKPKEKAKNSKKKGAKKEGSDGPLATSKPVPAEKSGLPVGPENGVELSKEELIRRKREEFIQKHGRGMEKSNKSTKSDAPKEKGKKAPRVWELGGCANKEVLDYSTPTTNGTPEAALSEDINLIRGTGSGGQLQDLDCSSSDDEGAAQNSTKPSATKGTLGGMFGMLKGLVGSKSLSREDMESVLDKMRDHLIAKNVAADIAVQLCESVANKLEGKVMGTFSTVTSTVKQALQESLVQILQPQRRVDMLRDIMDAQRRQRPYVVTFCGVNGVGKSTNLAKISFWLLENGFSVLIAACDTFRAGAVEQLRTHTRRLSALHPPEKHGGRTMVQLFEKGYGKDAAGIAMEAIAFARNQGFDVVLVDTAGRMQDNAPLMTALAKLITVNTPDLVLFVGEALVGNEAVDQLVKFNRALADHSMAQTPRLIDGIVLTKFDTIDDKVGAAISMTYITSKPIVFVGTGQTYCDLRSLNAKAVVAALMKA
# UniProt Q96CQ1, sequence (Q96CQ1 whole entry, looked up): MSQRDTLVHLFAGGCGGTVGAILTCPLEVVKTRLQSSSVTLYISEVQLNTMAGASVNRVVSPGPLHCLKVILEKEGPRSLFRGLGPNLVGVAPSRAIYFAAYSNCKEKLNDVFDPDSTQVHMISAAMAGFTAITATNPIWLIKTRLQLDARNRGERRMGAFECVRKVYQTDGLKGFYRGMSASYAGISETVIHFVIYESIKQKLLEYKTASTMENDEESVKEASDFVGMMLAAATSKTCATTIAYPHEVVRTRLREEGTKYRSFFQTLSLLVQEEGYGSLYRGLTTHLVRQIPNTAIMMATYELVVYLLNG
# UniProt Q99805, sequence (Q99805 whole entry, looked up): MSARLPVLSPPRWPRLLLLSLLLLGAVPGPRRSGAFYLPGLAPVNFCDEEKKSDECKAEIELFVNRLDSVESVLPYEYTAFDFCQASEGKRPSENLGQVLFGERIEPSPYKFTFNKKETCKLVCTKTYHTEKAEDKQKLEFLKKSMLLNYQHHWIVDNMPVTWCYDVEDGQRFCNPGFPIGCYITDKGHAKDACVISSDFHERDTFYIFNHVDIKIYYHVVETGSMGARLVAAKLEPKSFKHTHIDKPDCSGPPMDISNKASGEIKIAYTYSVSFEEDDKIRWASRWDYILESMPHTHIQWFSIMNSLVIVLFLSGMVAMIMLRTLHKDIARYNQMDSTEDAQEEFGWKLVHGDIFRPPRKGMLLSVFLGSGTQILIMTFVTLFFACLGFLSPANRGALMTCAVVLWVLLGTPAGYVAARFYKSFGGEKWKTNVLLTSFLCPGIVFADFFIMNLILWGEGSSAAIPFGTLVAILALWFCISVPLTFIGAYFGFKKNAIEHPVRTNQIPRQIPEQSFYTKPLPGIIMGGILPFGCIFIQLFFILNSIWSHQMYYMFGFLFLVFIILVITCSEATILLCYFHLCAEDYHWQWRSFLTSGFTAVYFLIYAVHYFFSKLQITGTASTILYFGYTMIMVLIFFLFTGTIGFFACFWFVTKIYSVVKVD
# UniProt Q01130, sequence (Q01130 whole entry, looked up): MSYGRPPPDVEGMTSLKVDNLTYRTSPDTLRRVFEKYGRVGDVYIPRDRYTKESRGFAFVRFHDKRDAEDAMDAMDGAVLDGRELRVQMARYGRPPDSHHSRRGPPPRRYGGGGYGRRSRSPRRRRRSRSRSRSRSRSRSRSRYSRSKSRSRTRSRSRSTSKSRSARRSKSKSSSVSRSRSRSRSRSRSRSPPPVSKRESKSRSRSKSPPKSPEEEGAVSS
# UniProt Q15582, sequence (Q15582 whole entry, looked up): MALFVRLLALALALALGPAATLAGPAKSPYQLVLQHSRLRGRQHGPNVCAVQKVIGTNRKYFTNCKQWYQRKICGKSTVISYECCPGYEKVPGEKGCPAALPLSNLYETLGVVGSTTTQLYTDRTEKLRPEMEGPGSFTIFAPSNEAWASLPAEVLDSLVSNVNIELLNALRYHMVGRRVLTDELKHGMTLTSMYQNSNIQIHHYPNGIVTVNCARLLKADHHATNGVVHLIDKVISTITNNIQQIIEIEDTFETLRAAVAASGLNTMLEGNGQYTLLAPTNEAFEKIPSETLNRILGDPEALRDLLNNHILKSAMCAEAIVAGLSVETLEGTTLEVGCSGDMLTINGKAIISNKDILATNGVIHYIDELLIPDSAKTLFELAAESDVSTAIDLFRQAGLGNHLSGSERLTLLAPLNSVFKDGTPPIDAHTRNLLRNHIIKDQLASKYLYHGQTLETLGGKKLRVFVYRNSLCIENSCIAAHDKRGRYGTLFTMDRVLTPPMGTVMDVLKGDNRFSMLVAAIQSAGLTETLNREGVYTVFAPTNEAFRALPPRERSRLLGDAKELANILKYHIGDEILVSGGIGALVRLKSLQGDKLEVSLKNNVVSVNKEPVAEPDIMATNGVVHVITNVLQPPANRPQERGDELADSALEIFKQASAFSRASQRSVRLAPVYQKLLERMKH
# UniProt Q15796, sequence (Q15796 whole entry, looked up): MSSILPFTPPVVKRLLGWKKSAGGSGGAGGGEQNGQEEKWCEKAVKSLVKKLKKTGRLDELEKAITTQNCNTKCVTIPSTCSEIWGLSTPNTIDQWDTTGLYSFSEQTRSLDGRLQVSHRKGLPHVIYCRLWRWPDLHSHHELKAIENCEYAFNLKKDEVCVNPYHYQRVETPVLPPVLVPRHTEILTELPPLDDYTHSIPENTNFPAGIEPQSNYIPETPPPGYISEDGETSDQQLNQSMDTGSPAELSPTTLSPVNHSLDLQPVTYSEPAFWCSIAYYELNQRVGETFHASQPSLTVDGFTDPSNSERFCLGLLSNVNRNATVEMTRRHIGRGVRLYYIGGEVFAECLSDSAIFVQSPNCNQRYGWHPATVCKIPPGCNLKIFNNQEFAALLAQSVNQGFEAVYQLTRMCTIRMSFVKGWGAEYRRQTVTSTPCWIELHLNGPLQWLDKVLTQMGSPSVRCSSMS
# UniProt Q9UNL2, sequence (Q9UNL2 whole entry, looked up): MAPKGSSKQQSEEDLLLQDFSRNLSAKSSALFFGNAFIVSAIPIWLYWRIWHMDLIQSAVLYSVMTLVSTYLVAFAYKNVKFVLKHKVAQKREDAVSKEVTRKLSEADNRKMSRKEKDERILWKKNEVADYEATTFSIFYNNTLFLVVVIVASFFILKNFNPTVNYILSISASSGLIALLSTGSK
# UniProt Q99523, sequence (Q99523 whole entry, looked up): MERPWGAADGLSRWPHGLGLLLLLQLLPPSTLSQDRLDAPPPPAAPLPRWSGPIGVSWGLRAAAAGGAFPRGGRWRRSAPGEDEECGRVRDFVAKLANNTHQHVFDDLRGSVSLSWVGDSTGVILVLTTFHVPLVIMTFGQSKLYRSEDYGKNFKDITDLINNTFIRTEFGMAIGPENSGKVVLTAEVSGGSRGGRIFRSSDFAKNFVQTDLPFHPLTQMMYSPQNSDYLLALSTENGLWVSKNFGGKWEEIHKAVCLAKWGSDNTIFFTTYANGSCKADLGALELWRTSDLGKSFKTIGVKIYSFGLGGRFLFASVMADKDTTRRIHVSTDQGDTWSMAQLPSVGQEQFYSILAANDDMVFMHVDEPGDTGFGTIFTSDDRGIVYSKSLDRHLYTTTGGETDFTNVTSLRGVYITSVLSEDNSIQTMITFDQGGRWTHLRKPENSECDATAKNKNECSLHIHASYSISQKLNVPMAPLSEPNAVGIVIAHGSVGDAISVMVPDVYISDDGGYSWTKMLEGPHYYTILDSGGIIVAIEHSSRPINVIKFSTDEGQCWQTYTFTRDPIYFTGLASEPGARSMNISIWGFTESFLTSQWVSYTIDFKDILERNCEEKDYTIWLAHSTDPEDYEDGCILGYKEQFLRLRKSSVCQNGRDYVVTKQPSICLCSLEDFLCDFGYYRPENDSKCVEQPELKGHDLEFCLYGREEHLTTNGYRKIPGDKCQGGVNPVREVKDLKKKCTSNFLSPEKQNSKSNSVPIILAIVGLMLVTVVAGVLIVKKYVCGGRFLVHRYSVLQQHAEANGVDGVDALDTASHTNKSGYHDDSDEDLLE
# UniProt Q8TC07, sequence (Q8TC07 whole entry, looked up): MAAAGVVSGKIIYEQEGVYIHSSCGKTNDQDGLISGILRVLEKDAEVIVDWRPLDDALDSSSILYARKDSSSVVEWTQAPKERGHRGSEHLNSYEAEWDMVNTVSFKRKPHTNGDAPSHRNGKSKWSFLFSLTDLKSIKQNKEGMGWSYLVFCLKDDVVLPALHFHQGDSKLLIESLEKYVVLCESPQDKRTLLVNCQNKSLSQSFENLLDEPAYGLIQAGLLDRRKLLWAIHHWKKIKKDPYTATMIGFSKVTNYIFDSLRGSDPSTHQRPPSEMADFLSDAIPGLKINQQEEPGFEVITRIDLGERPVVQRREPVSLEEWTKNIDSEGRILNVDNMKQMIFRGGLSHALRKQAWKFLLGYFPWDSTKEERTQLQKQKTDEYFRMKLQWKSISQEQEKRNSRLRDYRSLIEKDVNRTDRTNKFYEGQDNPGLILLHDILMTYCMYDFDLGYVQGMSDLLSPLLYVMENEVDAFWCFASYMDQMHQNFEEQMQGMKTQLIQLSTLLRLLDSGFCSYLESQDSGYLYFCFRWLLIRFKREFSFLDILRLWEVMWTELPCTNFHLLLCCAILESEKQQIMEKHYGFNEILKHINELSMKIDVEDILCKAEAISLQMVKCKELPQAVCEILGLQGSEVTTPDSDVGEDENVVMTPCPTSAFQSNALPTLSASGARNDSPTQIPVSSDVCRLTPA
# UniProt P51571, sequence (P51571 whole entry, looked up): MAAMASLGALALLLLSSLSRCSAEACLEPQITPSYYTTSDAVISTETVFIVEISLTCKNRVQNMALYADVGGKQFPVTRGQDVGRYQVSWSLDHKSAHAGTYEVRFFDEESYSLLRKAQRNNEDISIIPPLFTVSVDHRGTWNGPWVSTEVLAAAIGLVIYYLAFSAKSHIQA
Target,log2 fold change [1],log2 fold change [2],log2 fold change [3],log2 fold change [4],log2 fold change [5],log2 fold change [6],log2 fold change [7],log2 fold change [8],log2 fold change [9],log2 fold change [10],log2 fold change [11],log2 fold change [12],log2 fold change [13],log2 fold change [14],log2 fold change [15],log2 fold change [16],log2 fold change [17],log2 fold change [18],log2 fold change [19],log2 fold change [20]
SLC25A36 (UniProt Q96CQ1),0.044,0.008,-0.172,-0.048,0.016,-0.297 (active),0.016,-0.067,0.115,-0.011,-0.133,0.059,0.045,0.026,-0.002,-0.135,-0.217,-0.073,0.02,0.046
TFAM (UniProt Q00059),0.039,-0.004,-0.036,-0.036,0.079,-0.05,-0.043,-0.033,-0.055,-0.023,0.058,0.059,0.007,-0.053,0.035,0.062,-0.074,-0.017,0.098,0.049
SORT1 (UniProt Q99523),-0.042,0.013,-0.006,-0.012,-0.038,-0.003,-0.008,-0.072,-0.003,0.015,-0.984 (active),-1.34 (active),-0.013,0.032,-0.028,0.007,0.003,0.008,-0.028,-0.582 (active)
TBC1D15 isoform 3 (UniProt Q8TC07),0.076,-0.028,-0.003,-0.019,0.002,0.049,0.12,-0.015,0.046,0.068,-0.221,-0.485 (active),0.04,0.004,-0.081,-0.024,0.031,0.05,0.018,-0.241 (active)
SPTBN4 (UniProt Q9H254),-0.013,-0.037,0.144,0.025,0.039,-0.027,-0.036,-0.12,0.112,-0.013,0.051,-0.293,-0.025,-0.018,-0.065,-0.1,0.171,0.017,0.011,0.153
SLC4A2 (UniProt P04920),0.04,0.008,0.039,-0.017,0.046,0.002,0.035,-0.043,0.037,0.045,0.039,-0.071,-0.044,0.029,-0.021,-0.028,0.022,0.066,0.035,-0.018
TM9SF2 (UniProt Q99805),0.056,-0.009,-0.005,-0.001,-0.039,-0.03,0.018,-0.004,-0.019,0.035,-0.57 (active),-0.621 (active),-0.008,-0.034,0.033,-0.017,0.018,-0.052,-0.01,-0.182
SMAD2 (UniProt Q15796),0.036,-0.034,0.01,0.052,-0.382,-0.016,0.04,-0.027,0.047,0.047,-0.067,-0.347 (active),0.065,0.11,-0.032,-0.014,0.014,0.078,-0.158,-0.018
SSR4 (UniProt P51571),-0.004,0.012,0.064,0.039,-0.046,-0.014,0.081,-0.035,0.03,-0.052,0.004,-0.01,-0.004,0.029,0.06,0.002,-0.022,0.015,-0.028,0.045
SUPT16H (UniProt Q9Y5B9),0.082,-0.081,0.01,0.102,-0.019,0.186,0.093,0.061,0.223,0.187,-0.426,-0.363,0.095,0.085,-0.108,-0.089,0.285,0.073,-0.02,-0.198
TCOF1 isoform 4 (UniProt Q13428),-0.03,0.015,-0.028,-0.019,-0.001,-0.029,-0.012,-0.004,0.056,0.006,-0.018,0.034,-0.016,-0.02,0.013,0.063,-0.052,-0.011,0.019,-0.06
SSR3 isoform 2 (UniProt Q9UNL2),-0.032,0.123,-0.014,0.022,-0.103,0.11,-0.011,-0.075,-0.042,0.017,0.05,0.059,-0.075,-0.054,0.062,-0.069,0.087,-0.002,0.056,0.195
TGFBI (UniProt Q15582),-0.167,0.101,0.062,0.091,-0.082,0.157,-0.044,-0.255,-0.08,0.068,-0.089,-0.211,-0.044,-0.33,-0.026,0.068,-0.128,0.118,0.171,-0.142
TK1 (UniProt P04183),-0.035,0.001,0.01,-0.004,0.014,0.003,-0.012,-0.095,0.011,0.011,0.039,0.062,-0.039,0.084,-0.015,0.001,-0.009,0,-0.075,-0.046
SRPRA (UniProt P08240),0.089,-0.06,0.018,0.047,0,0.038,0.069,0.001,0.018,0.04,-0.116,-0.107,0.007,0.02,-0.07,-0.036,0.032,-0.002,-0.055,0.009
SRSF2 (UniProt Q01130),-0.023,0.053,-0.033,-0.032,0.036,-0.046,-0.025,-0.023,0.005,-0.007,0.087,0.134,-0.027,-0.069,0.047,0.022,-0.082,-0.024,0.045,0.054
